The values below come from PubChem BioAssay (EPA / NIEHS).

Structures are written as SMILES. Records with an inconclusive call do not appear. The source made the active and inactive calls. How the source made its calls, unless noted: active means hit-call score of the fitted dose curve at least 0.9, where 1 is the maximum; inactive means score below 0.9.

The nature of assay [1]: BSK_4H_Eotaxin3: BioMAP Diversity Plus: 4H Assay for Eotaxin 3 Biomarker Activity (AID 2283000).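 On outcome: CCL26 protein level quantified by ELISA in parallel with SRB cytotoxicity check.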 Conditions: primary human endothelial cells (HUVEC); actives raise or lower the signal. Put shortly: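 Readout is Eotaxin-3 (CCL26) level by ELISA in primary human umbilical vein endothelial cells harvested 24 h after chemical exposure; activity fitted in both directions against DMSO control.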

Assay [2] deals with human Peroxisome Proliferator-activated Receptor alpha (PPARa), PPARA (gene 5465) (UniProt Q07869). In words: ATG_PPARa_TRANS: Attagene TRANS-FACTORIAL HepG2 Assay for human Peroxisome Proliferator-activated Receptor alpha (PPARa) (AID 2283001; active means hit-call score of the fitted dose curve at least 0.9, where 1 is the maximum;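 on AC50: potency for gain of reporter signal over DMSO so agonist or activator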). Put shortly: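 Reporter transcripts from GAL4-UAS units in transfected HepG2 were quantified 24 h after dosing. Detection used reverse transcription, PCR, fluorescent primer extension and capillary electrophoresis, with DMSO as baseline.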

Read-out in assay [3]: Intercellular Adhesion Molecule 1 (ICAM1), ICAM1 (gene 3383)
In words: BSK_3C_ICAM1: BioMAP Diversity Plus: 3C Assay for Intercellular Adhesion Molecule 1 (ICAM1) Biomarker Activity (AID 2283003). The following applies: primary human endothelial cells (HUVEC); actives raise or lower the signal. In short, it runs like this: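 Primary human umbilical vein endothelial cells in the BioMAP 3C system were exposed to chemicals for 24 h, then ICAM-1 was quantified by ELISA. Activity was fitted bidirectionally against the DMSO negative control baseline.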

A short description of assay [4]: BSK_3C_Proliferation: Cell Proliferation Assessment in the BioMAP Diversity Plus: 3C Assay (AID 2283006).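 On AC50: potency may reflect either rise or fall in cell number versus DMSO.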 The following applies: primary human endothelial cells (HUVEC). In short, it runs like this:
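Human umbilical vein endothelial cells were grown sub-confluent and exposed to chemical for 48 h, then fixed with 10% TCA and stained with 0.1% sulforhodamine B; absorbance at 560 nm gave relative cell number, fitted bidirectionally against DMSO baseline.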

The target of assay [5] is Peroxisome proliferator-activated receptor gamma (Homo sapiens) (UniProt P37231). In words: ATG_PPARg_TRANS: Attagene TRANS-FACTORIAL HepG2 Assay for human Peroxisome Proliferator-activated Receptor-gamma (PPARg) (AID 2283007; active means hit-call score of the fitted dose curve at least 0.9, where 1 is the maximum). In short, it runs like this: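 Twenty-four hours after chemical dosing of transiently transfected HepG2 cells, isolated RNA was converted to cDNA, reporter sequences amplified and 6-FAM-labelled, then HpaI-digested and analysed by capillary electrophoresis. Signal increase against DMSO was fitted.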

Assay [6] deals with Nuclear receptor subfamily 1 group I member 2 (Homo sapiens) (UniProt O75469). Put plainly: ATG_PXR_TRANS: Attagene TRANS-FACTORIAL HepG2 Assay for human Pregnane X Receptor (PXR) (AID 2283008; active means hit-call score of the fitted dose curve at least 0.9, where 1 is the maximum). In short, it runs like this: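 Fluorescence intensity of FAM-labelled, HpaI-digested reporter amplicons, separated by capillary electrophoresis, quantifies induction. HepG2 cells with PXR-Gal4 trans-reporter system were exposed 24 h; DMSO defines baseline.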

Assay [7] deals with human RAR-related Orphan Receptor gamma (RORg), RORC (gene 6097) (UniProt P51449). Put plainly: ATG_RORg_TRANS: Attagene TRANS-FACTORIAL HepG2 Assay for human RAR-related Orphan Receptor gamma (RORg) (AID 2283011; active means hit-call score of the fitted dose curve at least 0.9, where 1 is the maximum). Put shortly:
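Transient MRTU transfection of HepG2 (TRANS format, exogenous NR-Gal4 chimera). 24 h dosing. Total RNA → oligo(dT) RT → PCR → 6-FAM labelling → HpaI cut → CE. Gain vs DMSO.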

Assay [8] deals with human Thyroid Receptor alpha (THRa1), THRA (gene 7067) (UniProt P10827). Put plainly: ATG_THRa1_TRANS: Attagene TRANS-FACTORIAL HepG2 Assay for human Thyroid Receptor alpha (THRa1) (AID 2283014; active means hit-call score of the fitted dose curve at least 0.9, where 1 is the maximum). In short, it runs like this:
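Transient HepG2 transfection, NR-Gal4 chimera driving GAL4-UAS reporters; 24 h compound exposure; total RNA, oligo(dT) RT, PCR, fluorescent primer extension, capillary electrophoresis. Upward direction vs DMSO control.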

Read-out in assay [9]: E-selectin (Homo sapiens) (UniProt P16581)
In words: BSK_3C_Eselectin: BioMAP Diversity Plus: 3C Assay for Eselectin Biomarker Activity (AID 2283015).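 Further: cell surface E-selectin protein quantified by ELISA 24 h after dosing.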 Conditions: primary human endothelial cells (HUVEC); actives raise or lower the signal. In short, it runs like this: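 HUVEC, 3C stimulation; compound exposure 24 h; E-selectin by ELISA; gain- or loss-of-signal fitted bidirectionally vs DMSO baseline.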

Read-out in assay [10]: Interleukin-1 alpha (IL1a), IL1A (gene 3552)
Put plainly: BSK_BE3C_IL1a: BioMAP Diversity Plus: BE3C Assay for Interleukin-1 alpha (IL1a) Biomarker Activity (AID 2283016). Conditions: primary human bronchial epithelial cells; actives raise or lower the signal. Put shortly:
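Human primary bronchial epithelial cells (BE3C system) were dosed with compound and IL-1a measured by ELISA 24 h later. Activity was fitted bidirectionally against DMSO baseline; cytotoxicity was tracked in parallel cultures by SRB total-protein staining.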

Read-out in assay [11]: Monocyte Chemoattractant Protein-1 (MCP1), CCL2 (gene 6347)
Put plainly: BSK_3C_MCP1: BioMAP Diversity Plus: 3C Assay for Monocyte Chemoattractant Protein-1 (MCP1) Biomarker Activity (AID 2283017). The following applies: primary human endothelial cells (HUVEC); actives raise or lower the signal. Put shortly:
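HUVEC, 3C system; 24 h chemical exposure; MCP-1 by ELISA; bidirectional curve fit vs DMSO baseline.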

Read-out in assay [12]: Human Leukocyte Antigen - DR isotype (HLADR), HLA-DRA (gene 3122)
In words: BSK_3C_HLADR: BioMAP Diversity Plus: 3C Assay for Human Leukocyte Antigen - DR isotype (HLADR) Biomarker Activity (AID 2283019).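 Further: ELISA of cell-surface HLA-DR on HUVEC 24 h after dosing.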 The following applies: primary human endothelial cells (HUVEC); actives raise or lower the signal. Put shortly: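 HUVEC, 3C stimulation, 24 h post-dose; HLA-DR by ELISA; bidirectional curve fit vs DMSO baseline; gain or loss of signal scored.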

Read-out in assay [13]: Interleukin-8 (IL8), CXCL8 (gene 3576)
In words: BSK_3C_IL8: BioMAP Diversity Plus: 3C Assay for Interleukin-8 (IL8) Biomarker Activity (AID 2283020). The following applies: primary human endothelial cells (HUVEC); actives raise or lower the signal. Put shortly: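 Primary human umbilical vein endothelial cells (3C system) were exposed to test chemical for 24 h, then IL-8 was quantified by ELISA. Responses were fitted bidirectionally against DMSO vehicle as baseline.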

The target of assay [14] is human Peroxisome Proliferator-activated Receptor delta (PPARd), PPARD (gene 5467) (UniProt Q03181). Put plainly: ATG_PPARd_TRANS: Attagene TRANS-FACTORIAL HepG2 Assay for human Peroxisome Proliferator-activated Receptor delta (PPARd) (AID 2283002; active means hit-call score of the fitted dose curve at least 0.9, where 1 is the maximum). In short, it runs like this: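 Read-out is induced reporter mRNA, quantified by RT-PCR with fluorescent labelling and capillary electrophoresis after 24 h dosing. Cells are HepG2 transiently carrying multiple GAL4-UAS reporter units driven by exogenous NR-GAL4 chimeras; DMSO serves as baseline.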

The target in assay [15] is Retinoic acid receptor RXR-alpha (Homo sapiens) (UniProt P19793). In words: ATG_RXRa_TRANS: Attagene TRANS-FACTORIAL HepG2 Assay for human Retinoid X Receptor alpha (RXRa) (AID 2283012; active means hit-call score of the fitted dose curve at least 0.9, where 1 is the maximum). In short, it runs like this:
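HepG2 cells transiently transfected with multiplexed GAL4-UAS reporter units and chimeric NR-GAL4 fusions, dosed 24 h. Reporter mRNA measured by RT-PCR, FAM labelling, HpaI digestion and capillary electrophoresis; gain-of-signal fitted relative to DMSO baseline.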

Assay [16] deals with human Retinoid X Receptor beta (RXRb), RXRB (gene 6257) (UniProt P28702). In words: ATG_RXRb_TRANS: Attagene TRANS-FACTORIAL HepG2 Assay for human Retinoid X Receptor beta (RXRb) (AID 2283013; active means hit-call score of the fitted dose curve at least 0.9, where 1 is the maximum). In short, it runs like this:
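HepG2 cells transiently transfected with multiplexed reporter units driven by GAL4-UAS and exogenous chimeric NR-Gal4 proteins; treated 24 h. Reporter mRNA measured by RT-PCR, 6-FAM labelling and capillary electrophoresis; gain-of-signal fitted versus DMSO baseline.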

The target of assay [17] is human Retinoic Acid Receptor beta (RARb), RARB (gene 5915) (UniProt P10826). In words: ATG_RARb_TRANS: Attagene TRANS-FACTORIAL HepG2 Assay for human Retinoic Acid Receptor beta (AID 2283004; active means hit-call score of the fitted dose curve at least 0.9, where 1 is the maximum). In short, it runs like this: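 Readout is reporter mRNA induction: RNA reverse-transcribed, PCR-amplified, FAM-labelled, HpaI-cut and resolved by capillary electrophoresis. Transiently transfected HepG2 cells carrying exogenous NR–Gal4 chimeras were dosed for 24 h; activity fitted upward relative to DMSO.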

In assay [18] the target is Retinoic acid receptor alpha (Homo sapiens) (UniProt P10276). Put plainly: ATG_RARa_TRANS: Attagene TRANS-FACTORIAL HepG2 Assay for human Retinoic Acid Receptor alpha (RARa) (AID 2283005; active means hit-call score of the fitted dose curve at least 0.9, where 1 is the maximum). In short, it runs like this: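 Reporter transcripts, measured by RT-PCR with fluorescent labeling and capillary electrophoresis after 24 h dosing, reflect activity of an exogenous human RARa–GAL4 fusion in transiently transfected HepG2. Fitted for increase relative to DMSO.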

The target in assay [19] is human Retinoic Acid Receptor gamma (RARg), RARG (gene 5916) (UniProt P13631). Put plainly: ATG_RARg_TRANS: Attagene TRANS-FACTORIAL HepG2 Assay for human Retinoic Acid Receptor gamma (RARg) (AID 2283009; active means hit-call score of the fitted dose curve at least 0.9, where 1 is the maximum). In short, it runs like this:
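HepG2 cells transiently transfected with multiplexed reporter units expressing chimeric RARg-GAL4 and GAL4-UAS-driven reporters; 24 h compound exposure. Reporter mRNA quantified by RT-PCR with fluorescent labelling and capillary electrophoresis; gain-of-signal fitted relative to DMSO baseline.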

Read-out in assay [20]: Monocyte Chemoattractant Protein-1 (MCP1), CCL2 (gene 6347)
In words: BSK_4H_MCP1: BioMAP Diversity Plus: 4H Assay for Monocyte Chemoattractant Protein-1 (MCP1) Biomarker Activity (AID 2283018). Conditions: primary human endothelial cells (HUVEC); actives raise or lower the signal. In short, it runs like this: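 Human umbilical vein endothelial cells (4H system) dosed with chemical; MCP-1 measured by ELISA 24 h after dosing. Bidirectional curve fitting against DMSO negative control as baseline; parallel SRB total-protein staining tracks overt cytotoxicity.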

Sequence of E-selectin (Homo sapiens) (P16581 whole entry, looked up): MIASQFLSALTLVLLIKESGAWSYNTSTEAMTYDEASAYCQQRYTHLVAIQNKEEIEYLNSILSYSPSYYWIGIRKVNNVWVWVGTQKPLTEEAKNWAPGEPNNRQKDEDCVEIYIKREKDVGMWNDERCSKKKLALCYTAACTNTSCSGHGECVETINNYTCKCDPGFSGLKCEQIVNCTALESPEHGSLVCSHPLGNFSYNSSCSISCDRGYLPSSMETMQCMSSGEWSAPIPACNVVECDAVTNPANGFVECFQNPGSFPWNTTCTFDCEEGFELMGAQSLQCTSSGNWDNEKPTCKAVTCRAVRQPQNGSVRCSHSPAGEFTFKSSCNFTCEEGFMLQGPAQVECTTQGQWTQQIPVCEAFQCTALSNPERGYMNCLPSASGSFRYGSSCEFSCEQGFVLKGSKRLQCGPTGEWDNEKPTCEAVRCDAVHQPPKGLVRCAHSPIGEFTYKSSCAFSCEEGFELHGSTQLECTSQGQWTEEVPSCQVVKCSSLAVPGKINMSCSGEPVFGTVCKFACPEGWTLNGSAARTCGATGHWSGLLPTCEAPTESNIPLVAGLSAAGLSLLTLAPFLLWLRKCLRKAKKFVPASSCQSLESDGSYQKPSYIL
Sequence of Nuclear receptor subfamily 1 group I member 2 (Homo sapiens) (O75469 whole entry, looked up, the tested form may be a part): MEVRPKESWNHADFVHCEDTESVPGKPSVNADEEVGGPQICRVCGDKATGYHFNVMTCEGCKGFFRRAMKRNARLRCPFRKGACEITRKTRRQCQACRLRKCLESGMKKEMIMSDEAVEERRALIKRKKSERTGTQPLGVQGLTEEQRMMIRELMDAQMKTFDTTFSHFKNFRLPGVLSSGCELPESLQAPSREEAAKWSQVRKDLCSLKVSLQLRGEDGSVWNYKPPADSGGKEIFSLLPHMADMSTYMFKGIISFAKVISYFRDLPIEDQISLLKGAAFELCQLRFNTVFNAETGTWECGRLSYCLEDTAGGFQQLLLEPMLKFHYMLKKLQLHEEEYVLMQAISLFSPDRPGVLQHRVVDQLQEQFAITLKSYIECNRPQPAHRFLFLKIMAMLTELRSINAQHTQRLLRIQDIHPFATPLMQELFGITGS
Sequence of human Thyroid Receptor alpha (THRa1), THRA (gene 7067) (P10827 whole entry, looked up, the tested form may be a part): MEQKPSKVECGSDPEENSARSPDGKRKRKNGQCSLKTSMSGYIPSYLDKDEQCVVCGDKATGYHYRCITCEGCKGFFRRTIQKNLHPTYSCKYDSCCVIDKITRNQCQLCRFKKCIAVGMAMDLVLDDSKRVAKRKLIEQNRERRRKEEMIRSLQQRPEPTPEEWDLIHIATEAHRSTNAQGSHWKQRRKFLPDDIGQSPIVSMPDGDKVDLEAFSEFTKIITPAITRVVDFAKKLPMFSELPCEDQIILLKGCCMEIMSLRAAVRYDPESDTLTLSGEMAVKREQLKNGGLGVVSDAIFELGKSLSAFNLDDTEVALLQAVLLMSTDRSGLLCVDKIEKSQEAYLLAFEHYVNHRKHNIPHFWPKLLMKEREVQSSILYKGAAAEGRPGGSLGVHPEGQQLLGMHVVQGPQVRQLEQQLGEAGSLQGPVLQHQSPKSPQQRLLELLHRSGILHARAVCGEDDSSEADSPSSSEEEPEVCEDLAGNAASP
Sequence of human RAR-related Orphan Receptor gamma (RORg), RORC (gene 6097) (P51449 whole entry, looked up, the tested form may be a part): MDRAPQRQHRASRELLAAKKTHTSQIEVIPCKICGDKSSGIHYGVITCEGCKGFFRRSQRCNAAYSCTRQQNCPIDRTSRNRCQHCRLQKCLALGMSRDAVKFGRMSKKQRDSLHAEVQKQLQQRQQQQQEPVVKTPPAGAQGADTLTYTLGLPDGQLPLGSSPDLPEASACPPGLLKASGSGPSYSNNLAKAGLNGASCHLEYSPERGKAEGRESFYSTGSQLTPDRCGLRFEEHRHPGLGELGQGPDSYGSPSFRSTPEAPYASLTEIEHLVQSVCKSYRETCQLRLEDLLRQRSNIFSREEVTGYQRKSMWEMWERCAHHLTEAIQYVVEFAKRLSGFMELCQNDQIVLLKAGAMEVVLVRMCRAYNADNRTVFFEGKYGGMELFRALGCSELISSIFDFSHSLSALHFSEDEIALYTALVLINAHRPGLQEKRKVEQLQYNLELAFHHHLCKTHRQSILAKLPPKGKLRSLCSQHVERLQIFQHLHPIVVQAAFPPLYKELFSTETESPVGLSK
Sequence of Peroxisome proliferator-activated receptor gamma (Homo sapiens) (P37231 whole entry, looked up): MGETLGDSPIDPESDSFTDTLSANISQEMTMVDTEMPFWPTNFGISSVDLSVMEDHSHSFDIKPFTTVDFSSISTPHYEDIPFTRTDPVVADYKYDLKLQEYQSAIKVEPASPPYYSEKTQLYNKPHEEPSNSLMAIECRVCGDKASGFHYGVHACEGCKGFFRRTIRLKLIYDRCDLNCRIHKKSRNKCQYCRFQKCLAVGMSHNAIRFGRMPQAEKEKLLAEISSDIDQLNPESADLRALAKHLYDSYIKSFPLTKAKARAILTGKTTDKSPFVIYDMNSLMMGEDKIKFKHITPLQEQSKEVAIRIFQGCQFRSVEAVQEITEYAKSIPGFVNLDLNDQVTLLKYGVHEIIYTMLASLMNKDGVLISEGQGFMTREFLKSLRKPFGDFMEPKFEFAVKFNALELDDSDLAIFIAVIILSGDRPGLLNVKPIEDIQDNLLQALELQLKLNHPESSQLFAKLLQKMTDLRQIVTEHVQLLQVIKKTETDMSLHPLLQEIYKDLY
Sequence of Retinoic acid receptor RXR-alpha (Homo sapiens) (P19793 whole entry, looked up, the tested form may be a part): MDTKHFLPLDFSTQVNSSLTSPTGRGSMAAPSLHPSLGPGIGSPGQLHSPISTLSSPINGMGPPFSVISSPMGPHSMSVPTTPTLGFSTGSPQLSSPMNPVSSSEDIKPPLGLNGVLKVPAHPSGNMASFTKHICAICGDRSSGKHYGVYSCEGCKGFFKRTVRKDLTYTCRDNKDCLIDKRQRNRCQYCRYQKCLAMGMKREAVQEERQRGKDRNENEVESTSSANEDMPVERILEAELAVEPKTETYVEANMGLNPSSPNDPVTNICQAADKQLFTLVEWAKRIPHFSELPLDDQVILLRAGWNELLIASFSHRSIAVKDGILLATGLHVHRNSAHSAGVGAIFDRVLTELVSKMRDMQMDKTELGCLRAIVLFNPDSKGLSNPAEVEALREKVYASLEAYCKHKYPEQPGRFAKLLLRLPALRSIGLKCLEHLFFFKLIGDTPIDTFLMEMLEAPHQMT
Sequence of human Retinoid X Receptor beta (RXRb), RXRB (gene 6257) (P28702 whole entry, looked up, the tested form may be a part): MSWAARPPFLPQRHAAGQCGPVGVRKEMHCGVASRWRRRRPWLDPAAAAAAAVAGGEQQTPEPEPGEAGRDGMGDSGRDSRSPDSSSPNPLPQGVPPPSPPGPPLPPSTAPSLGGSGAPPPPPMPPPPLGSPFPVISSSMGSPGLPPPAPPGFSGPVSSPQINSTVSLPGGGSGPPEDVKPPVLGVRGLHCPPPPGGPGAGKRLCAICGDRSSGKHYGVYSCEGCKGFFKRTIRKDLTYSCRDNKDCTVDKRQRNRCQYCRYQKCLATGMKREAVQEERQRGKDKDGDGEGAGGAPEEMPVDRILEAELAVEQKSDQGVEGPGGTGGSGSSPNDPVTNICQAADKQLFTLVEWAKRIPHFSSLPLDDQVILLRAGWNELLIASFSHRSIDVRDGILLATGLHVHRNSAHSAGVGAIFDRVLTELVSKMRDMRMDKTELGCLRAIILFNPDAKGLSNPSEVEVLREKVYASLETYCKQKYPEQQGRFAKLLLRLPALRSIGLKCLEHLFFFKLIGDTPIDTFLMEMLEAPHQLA
Sequence of human Retinoic Acid Receptor gamma (RARg), RARG (gene 5916) (P13631 whole entry, looked up, the tested form may be a part): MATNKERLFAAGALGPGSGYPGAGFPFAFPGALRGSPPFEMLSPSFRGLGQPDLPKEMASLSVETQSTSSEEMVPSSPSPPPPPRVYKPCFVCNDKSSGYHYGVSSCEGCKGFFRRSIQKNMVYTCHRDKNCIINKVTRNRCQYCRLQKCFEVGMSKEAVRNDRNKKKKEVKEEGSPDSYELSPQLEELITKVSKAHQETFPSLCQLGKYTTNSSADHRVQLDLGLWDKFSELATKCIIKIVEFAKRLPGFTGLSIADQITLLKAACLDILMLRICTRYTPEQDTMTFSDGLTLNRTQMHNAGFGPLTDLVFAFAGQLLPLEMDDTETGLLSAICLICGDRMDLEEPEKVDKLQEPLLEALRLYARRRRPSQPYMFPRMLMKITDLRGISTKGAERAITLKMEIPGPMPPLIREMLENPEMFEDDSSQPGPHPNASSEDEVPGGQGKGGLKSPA
Sequence of human Peroxisome Proliferator-activated Receptor alpha (PPARa), PPARA (gene 5465) (Q07869 whole entry, looked up, the tested form may be a part): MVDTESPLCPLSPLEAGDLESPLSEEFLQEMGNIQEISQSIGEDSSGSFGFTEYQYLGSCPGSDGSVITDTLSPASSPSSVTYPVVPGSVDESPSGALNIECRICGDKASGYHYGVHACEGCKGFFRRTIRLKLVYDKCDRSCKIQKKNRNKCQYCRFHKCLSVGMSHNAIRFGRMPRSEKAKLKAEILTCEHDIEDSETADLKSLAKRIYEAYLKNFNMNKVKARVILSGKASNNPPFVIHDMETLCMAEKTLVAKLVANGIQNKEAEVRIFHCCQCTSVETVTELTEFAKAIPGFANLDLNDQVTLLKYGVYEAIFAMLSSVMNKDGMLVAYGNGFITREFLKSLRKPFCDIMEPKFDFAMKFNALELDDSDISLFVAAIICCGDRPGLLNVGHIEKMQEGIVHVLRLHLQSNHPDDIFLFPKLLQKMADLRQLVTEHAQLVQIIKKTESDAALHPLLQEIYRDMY
Sequence of human Peroxisome Proliferator-activated Receptor delta (PPARd), PPARD (gene 5467) (Q03181 whole entry, looked up, the tested form may be a part): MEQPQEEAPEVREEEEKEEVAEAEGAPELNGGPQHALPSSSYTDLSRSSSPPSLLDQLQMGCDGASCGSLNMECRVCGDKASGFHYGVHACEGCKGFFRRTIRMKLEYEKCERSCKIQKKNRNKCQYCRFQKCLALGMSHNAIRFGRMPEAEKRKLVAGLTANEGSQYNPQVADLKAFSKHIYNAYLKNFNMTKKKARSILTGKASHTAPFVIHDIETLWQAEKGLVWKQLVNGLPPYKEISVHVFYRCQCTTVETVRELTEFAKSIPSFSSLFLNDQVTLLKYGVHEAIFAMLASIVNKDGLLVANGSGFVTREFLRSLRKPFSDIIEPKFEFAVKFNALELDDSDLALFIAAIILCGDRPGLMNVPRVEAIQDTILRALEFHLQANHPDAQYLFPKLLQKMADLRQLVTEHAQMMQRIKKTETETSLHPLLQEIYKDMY

In the case of `C[C@]12C=CC(=O)C=C1CC[C@@H]1[C@@H]2C(=O)C[C@@]2(C)[C@H]1CC[C@]2(O)C(=O)CO`, the result in assay [1], in assay [2], in assay [3], in assay [4], in assay [5] and in assay [6] was inactive. Moreover, the molecule was classed as inactive in assay [7], in [8], in assay [9], in assay [10], in [11] and in [12]. Further, in assay [13], the outcome was inactive.

By AC50 is commonly meant the concentration at which the activity in the assay is half-maximal. `O=c1[nH]cc(F)c(=O)[nH]1`: the outcome in [1], in assay [2], in assay [14], in [3], in [15] and in assay [16] was inactive. In addition, the outcome in assay [9], in assay [10], in [11] and in [12] was inactive. In assay [4], the AC50 was 7.81 µM (active).

For the molecule `Nc1nc(N)c2nc(CNc3ccc(C(=O)N[C@@H](CCC(=O)O)C(=O)O)cc3)cnc2n1`, the outcome in assay [1], in assay [14], in assay [3], in assay [17], in assay [18] and in assay [4] was inactive. The outcome in [19], in assay [7], in [15], in assay [16], in assay [8] and in assay [9] was inactive. For the same molecule, the result in assay [10], in [11], in assay [20] and in [13] was inactive.

Turning to `CCCCOC(=O)CCCCCCCCC(=O)OCCCC`, the outcome in [1], in assay [3], in assay [4], in assay [5], in [6] and in [19] was inactive. Moreover, the molecule was called inactive in assay [15], in assay [16], in assay [9], in assay [10], in assay [11] and in assay [20]. Further, the outcome in assay [12] was inactive. Further, the AC50 in assay [2] is 37 µM (active).

For `CC(CO)OC(C)CO` (stereo not given) (tested in a mixture with another compound), the outcome in [1], in assay [2], in assay [3], in [4], in assay [6] and in assay [15] was inactive. Further, the outcome in assay [9], in assay [10] and in [11] was inactive. For the same molecule, the concentration at half-maximal activity (AC50) in assay [16] is 13.8 µM (active).

As to `Cc1cc(NC(=O)C(=O)O)cc(C)c1Oc1ccc(O)c2c1CCC2`, the outcome in assay [1], in assay [2], in assay [14], in assay [3], in [4] and in assay [6] was inactive. Also, the molecule was classed as inactive in assay [7], in [15], in assay [16], in assay [9], in [10] and in [11]. Besides, the result in assay [20] and in assay [12] was inactive. Further, the AC50 in [8] was 8.69 nM (active).

In the case of `COc1ccc(C)cc1N`, the result in assay [1], in assay [2], in [14], in [3], in assay [17] and in [4] was inactive. Moreover, the outcome in assay [5], in assay [19], in assay [7], in assay [8], in assay [9] and in assay [10] was inactive. The result in assay [11], in assay [20], in [12] and in assay [13] was inactive.

Turning to `Cc1nc(-c2ccc3c(c2)CCN(CCC2CCC(NC(=O)/C=C/c4ccc(F)cc4)CC2)CC3)no1` (stereo not given), the AC50 is 12.9 µM (active) in assay [1], 4.71 µM (active) in assay [4] and 7.5 µM (active) in assay [13]. Besides, the result in [2], in assay [3], in assay [5], in [9], in [10] and in [11] was inactive. The outcome in [20] was inactive.
